Screening results from PubChem.
ssDAF12 agonist – S. stercoralis DAF-12 nuclear receptor activators, primary screen, cell-based, luminescence, HEK293, GRIP1 co-expression, lit1-tk-luc; Nuclear hormone receptor DAF-12 (Strongyloides stercoralis); HEK293 ssDAF-12/GRIP1 lit1-tk-luc reporter; % of 3 µM dafachronic acid response; activation, % at 6.8 µM; 370,000 compounds, 1% hits; AID 652126, 2013;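 active = activation above the mean over all tested compounds plus 3 SD, cut at about 0.9% in these data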
hgDAF12 agonist – H. glycines DAF-12 receptor agonists, primary screen, cell-based, luminescence, HEK293, GAL4 fusion, UAS-luciferase; Nuclear hormone receptor DAF-12 (Heterodera glycines), GAL4 fusion; HEK293 GAL4-hgDAF12 UAS-luciferase reporter, agonist luminescence; normalized to butyrate control; activation, % at 6.8 µM; 370,000 compounds, 1.8% hits; AID 687014, 2013;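 active = activation above a cutoff set at the mean of all screened compounds plus 3 SD, cut at about 10% in these data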
DAX1 inh-1 – DAX1 (NR0B1) inhibitors on StAR promoter, primary screen, cell-based, luminescence, SF-1 (NR5A1), full-length DAX-1; HEK293T StAR-luciferase reporter, SF-1/DAX-1 repression relief; inhibition, % at 6.8 µM; 370,000 compounds, 1.1% hits; AID 652010, 2013;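 active = inhibition above the mean over all tested compounds plus 3 SD, cut at about 3.6% in these data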;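 also: higher inhibition means more luminescence from relief of DAX-1 repression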
DAX1 inh-2 – DAX1 (NR0B1) inhibitors, primary screen, cell-based, HEK293, Gal4-DAX1, luciferase luminescence; Nuclear receptor subfamily 0 group B member 1 (Homo sapiens), P51843; HEK293 Gal4-DAX1 luciferase reporter; inhibition, % at 6.75 µM; 340,000 compounds, 0.99% hits; AID 504766, 2011;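 active = inhibition above the mean over all tested compounds plus 3 SD, cut at about 4.2% in these data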;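 also: inhibition shows as a rise in luminescence from relieved DAX1 repression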
Target sequence (P51843 207-470 limits assumed): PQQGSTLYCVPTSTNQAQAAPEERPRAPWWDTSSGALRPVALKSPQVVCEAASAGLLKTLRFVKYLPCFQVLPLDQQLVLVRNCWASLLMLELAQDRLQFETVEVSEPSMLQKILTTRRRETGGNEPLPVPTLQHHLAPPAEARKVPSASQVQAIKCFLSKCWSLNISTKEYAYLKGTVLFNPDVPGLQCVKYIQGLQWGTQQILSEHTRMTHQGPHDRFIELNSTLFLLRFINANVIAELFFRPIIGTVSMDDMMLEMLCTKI
hcDAF12 agonist – H. contortus DAF-12 nuclear receptor activators, primary screen, cell-based, luminescence, HEK293, lit1-tk-luc reporter. 370,000 compounds, 1.4% hits. HEK293 hcDAF-12 lit1-tk-luc reporter; 0% DMSO, 100% Δ7-dafachronic acid. AID 652067, 2013. activation, % at 6.8 µM;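 active = activation above the mean of all tested compounds plus 3 SD, cut at about 5.5% in these data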
LXRb hcDAF ctr – LXR agonists, Gal4 luciferase reporter, confirmation, counter-screen for hcDAF-12 agonist project, cell-based, luminescence, HEK293, H. contortus campaign. 3,400 tested, under 10 active. activation, % at 6.8 µM. HEK293 Gal4-LXR tk-luc reporter, 24 h; normalized: DMSO 0%, positive control 100%. shares compounds with hcDAF12 agonist;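 active = mean percent activation of the reporter above a cutoff set as the average over tested compounds plus their standard deviation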
Target sequence (P55055 whole entry, looked up, the tested form may be a part): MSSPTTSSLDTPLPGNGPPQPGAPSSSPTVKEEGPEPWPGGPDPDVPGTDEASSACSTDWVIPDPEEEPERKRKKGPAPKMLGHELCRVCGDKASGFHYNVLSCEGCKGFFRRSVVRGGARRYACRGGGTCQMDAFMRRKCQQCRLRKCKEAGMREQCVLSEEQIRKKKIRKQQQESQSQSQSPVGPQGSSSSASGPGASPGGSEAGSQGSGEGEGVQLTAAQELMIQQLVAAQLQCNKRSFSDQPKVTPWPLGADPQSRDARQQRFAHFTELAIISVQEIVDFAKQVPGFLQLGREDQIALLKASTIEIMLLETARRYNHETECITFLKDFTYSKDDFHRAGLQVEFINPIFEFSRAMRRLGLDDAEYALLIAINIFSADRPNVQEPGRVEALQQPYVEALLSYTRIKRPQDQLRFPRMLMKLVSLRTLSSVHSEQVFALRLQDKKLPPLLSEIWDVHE
hcDAF12 conf – H. contortus DAF-12 receptor agonists, confirmation, cell-based, luminescence, HEK293, lit1-tk-luc, triplicate; shares compounds with hcDAF12 agonist; HEK293 hcDAF-12 lit1-tk-luc reporter; % of Δ7-dafachronic acid response; activation, % at 6.8 µM; 3,400 compounds, 61% hits; AID 743032, 2013;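 active = mean activation across triplicate tests above the threshold derived from the earlier primary screen, cut at about 5.5% in these data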
Each line names hits and unclear results; the compound was inactive in the other large screens (follow-up assays come after a bar, where shown). Rows were chosen to be rich in hits. Some 4.1% of all compounds tested hit in one or more screens of this group.

O=[N+]([O-])c1ncccc1OCCOc1ccc(Cl)cc1Cl	none (no result: DAX1 inh-1, DAX1 inh-2)
CC(=O)N1C[C@@H](c2c[nH]c3ccccc23)C=C[C@H]1C(=O)NS(=O)(=O)c1ccc(C)cc1	none (no result: DAX1 inh-2)
CC(=O)C1=C(C)N(CC(C)C)C(=S)NC1c1cccc(Cl)c1 (centres undefined)	none (no result: DAX1 inh-2)
Cc1ccc(-c2nnc(SCC(=O)Nc3ccc4c(c3)OCCO4)n2-c2ccc(C)cc2)cc1	none (no result: DAX1 inh-2)
O=C1CS/C(=N\NC(=O)c2ccccc2)N1	none (no result: DAX1 inh-2)
C=CCS/C(N)=N\N=C\c1c(O)ccc2ccccc12	ssDAF12 agonist 1.9, hgDAF12 agonist 17, hcDAF12 agonist 14 | LXRb hcDAF ctr inactive | hcDAF12 conf 11
Cc1cc(SCC(=O)c2cccs2)nc2c(C)cccc12	hcDAF12 agonist 6.8 | LXRb hcDAF ctr inactive | hcDAF12 conf inactive
CCc1noc(C)c1C(=O)Nc1nc2ccc(S(C)(=O)=O)cc2s1	none
COc1cccc(-c2cnc3c(NC=O)cc(-c4ccc(O)c(OC)c4)cn23)c1	none (no result: DAX1 inh-2)
O=C(NCCc1ccccc1)OCc1cn(Cc2ccc(C(F)(F)F)cc2)nn1	none (no result: DAX1 inh-2)
O=C(CCc1nnc(Cc2cccc(C(F)(F)F)c2)o1)NC1CC1	none
N/C(=N\OC(=O)c1cccc2ccccc12)c1ccncc1	ssDAF12 agonist 2.3, hcDAF12 agonist 7.5 | LXRb hcDAF ctr inactive | hcDAF12 conf inactive
CC(COc1ccc(Br)cc1)CN1CCC(C(O)(c2ccccc2)c2ccccc2)CC1 (centres undefined)	none (no result: DAX1 inh-2)
CCCC1CCC2(CC1)CCC2OC(=S)Nc1ccccc1C(F)(F)F (centres undefined)	none (no result: DAX1 inh-1, DAX1 inh-2)
COc1ccc(C2CC(c3ccc4ccccc4c3)=NN2C(=O)CNC2CCCCC2)cc1 (centres undefined)	none
COC[C@@H]1CCCN1c1ccc2c(c1)O[C@H]1CCN(C1)S2(=O)=O	none (no result: DAX1 inh-2)
COC(=O)[C@H]1C[C@]2(C/C=C(\C)CCC=C(C)C)c3ccccc3N[C@H]2N1	none (no result: DAX1 inh-1, DAX1 inh-2)
COc1ccc(Nc2nccc3c2ncn3C)cc1	hgDAF12 agonist 11, hcDAF12 agonist 6.6 | LXRb hcDAF ctr inactive | hcDAF12 conf inactive
COc1ccc(-c2nc3ccccc3c(=O)[nH]2)cc1	hgDAF12 agonist 13, hcDAF12 agonist 7.4 | LXRb hcDAF ctr inactive | hcDAF12 conf 8.4
N/C(Cc1ccccc1)=N\OC(=O)c1cccc2ccccc12	none
O=C(O)CSc1nc2ccccc2[nH]1	none
Clc1ccc2nc(CNc3nc(N4CCOCC4)nc4c3ncn4-c3ccsc3)[nH]c2c1	none (no result: DAX1 inh-1, DAX1 inh-2)
N#C/C(=C\c1ccccn1)c1nc2ccccc2s1	none
Cn1nnnc1SCc1nc2ccccc2s1	ssDAF12 agonist 2.1, hcDAF12 agonist 8.7 | LXRb hcDAF ctr inactive | hcDAF12 conf 8.5
O=C(Nc1cccc2cccnc12)c1ccc(Cl)cc1	ssDAF12 agonist 1.2, hcDAF12 agonist 6.7 | LXRb hcDAF ctr inactive | hcDAF12 conf 7.6
CCOc1cc(CCNC(=O)c2cc3ccsc3n2C)ccc1OC	none (no result: DAX1 inh-2)
O=C(Cc1ccccc1)NCc1ccccn1	none
CCn1cc(/C=N/O)c(C)n1	none
COc1ccccc1C(=O)NC1CCCCN(Cc2ccccc2C)C1=O (centres undefined)	none (no result: DAX1 inh-2)
CNC(=O)c1cc2c(ccc3ccccc32)o1	hcDAF12 agonist 7.9 | LXRb hcDAF ctr inactive | hcDAF12 conf inactive
COc1ccc2[nH]cc(C(=O)CNc3nc(C)cs3)c2c1	hcDAF12 agonist 7.3 | LXRb hcDAF ctr inactive | hcDAF12 conf 7.6
Cc1ccc(-c2nc3n(n2)Cc2ccccc2-3)cc1	ssDAF12 agonist 2.4, hcDAF12 agonist 16 | LXRb hcDAF ctr inactive | hcDAF12 conf 20
CN(C)C(=S)N=Nc1[nH]c2ccccc2c1O	ssDAF12 agonist 1.4, hgDAF12 agonist 13, hcDAF12 agonist 7.3 (no result: DAX1 inh-2) | LXRb hcDAF ctr inactive | hcDAF12 conf inactive
O=C(Nc1ccc2ccccc2c1)c1ccccc1[N+](=O)[O-]	hcDAF12 agonist 7.9 | LXRb hcDAF ctr inactive | hcDAF12 conf inactive
Cc1ccc2nc(-c3ccc(O)c(O)c3)cn2c1	hcDAF12 agonist 9.4 | LXRb hcDAF ctr inactive | hcDAF12 conf 9.9
O[C@H](COc1ccc(C(F)(F)F)cc1)CN1CCC(C(O)(c2ccccc2)c2ccccc2)CC1	none (no result: DAX1 inh-2)
CCn1c(=N)n(CC(=O)c2ccc(Cl)c(Cl)c2)c2ccccc21	hcDAF12 agonist 9.5 | LXRb hcDAF ctr inactive | hcDAF12 conf 5.8
CCc1ccc(-n2cc(-c3ccc([N+](=O)[O-])cc3)[nH]c2=S)cc1	none
O=C(OCc1nc2ccccc2s1)c1cnccn1	hcDAF12 agonist 8.2 | LXRb hcDAF ctr inactive | hcDAF12 conf 9.8
COC(=O)[C@]12C[C@H](CC(=O)N3CCSCC3)C(=O)N(Cc3ccc(Cl)cc3Cl)C1=C[C@H](COCc1ccccc1)O[C@@H]2C	none (no result: DAX1 inh-2)
S=C(Nc1ccc(Br)cc1)N1CCCC1	hcDAF12 agonist 7.4 | LXRb hcDAF ctr inactive | hcDAF12 conf inactive
CC(C)(C)OC(=O)NCc1ccccc1/C=C/S(=O)(=O)NC1CCCC1	none (no result: DAX1 inh-2)
CCCS(=O)(=O)N1CCN(Cc2c[nH]c3ccccc23)CC1	ssDAF12 agonist 1.4, hcDAF12 agonist 7.2 | LXRb hcDAF ctr inactive | hcDAF12 conf inactive
Cc1ccc(S(=O)(=O)CCC(=O)N2CCc3ccccc32)cc1	hcDAF12 agonist 6.8 | LXRb hcDAF ctr inactive | hcDAF12 conf inactive
N/C(=N\OC(=O)c1cccc2ccccc12)c1ccc(Br)cc1	ssDAF12 agonist 2.2, hcDAF12 agonist 8.9 | LXRb hcDAF ctr inactive | hcDAF12 conf inactive
c1csc(-c2ccc(N3CCOCC3)nn2)c1	hgDAF12 agonist 13, hcDAF12 agonist 6.6 | LXRb hcDAF ctr inactive | hcDAF12 conf 5.8
CC(C)N=C1NN=C(c2cccs2)CS1	ssDAF12 agonist 1.4, hgDAF12 agonist 12, hcDAF12 agonist 8.6 | LXRb hcDAF ctr inactive | hcDAF12 conf 11
